Most compounds without a hit are left out; they make up all but 1.8% or so of the library.
F508del corr = CFTR F508del correction in bronchial cells. CFBE cells, YFP halide quenching; stimulated with forskolin plus potentiator P3; % fluorescence drop versus neutral controls. activity (quench increase), % at 7.58 µM. 0.36% of 350,000 active. AID 720511;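 active means mean added fluorescence quench of at least 8% versus neutral control, with both replicates also reaching 8%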;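 further: cells transiently co-express mutant CFTR-F508del with the halide-sensitive YFP; corrector assay measuring rescue of mutant channel to the surface after 24 h compound exposure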
EWS-Fli inh = EWS/Fli transcriptional activity inhibition; A673 NR0B1-luciferase reporter, viability-normalised; inhibition, % at 12.6 µM; 0.67% of 350,000 active;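 active means mean inhibition of at least 50% after viability correction, with every replicate also passing that limit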;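 further: firefly luciferase signal divided by Alamar Blue viability fluorescence both relative to DMSO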
PAX8 inh HTS = PAX8 transcriptional activity inhibition. RMG-I TPO-luciferase reporter, SteadyGlo, 24 h. inhibition, % at 12.6 µM. 1.2% of 360,000 active;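 active means mean replicate inhibition at least 60% with every replicate also reaching 60%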;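 further: luciferase light reporting Pax8 driven TPO promoter activity; plate controls were median of neutral control wells for no effect and mitoxantrone controls for full effect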
LGR2 antag = inhibitors of bursicon-induced Drosophila LGR2 receptor cAMP signaling | AID 720647 | inhibition, % at 9.99 µM | 0.35% of 380,000 active | HEK293 LGR2, CRE-luciferase, bursicon-stimulated, 4 h;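 active means drop in luminescence signal, shown as inhibition above about 50% in the replicate tests, limit read from the data, passing the limit was not always enough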;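 further: agonist challenge used bursicon conditioned medium at about half maximal strength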
Starred values were filed as active, the others as inactive; nt = no result shown.

SMILES	F508del corr	EWS-Fli inh	PAX8 inh HTS	LGR2 antag
CCOC(=O)c1ccc(Nc2sc(C(=O)c3cccc([N+](=O)[O-])c3)c(N)c2C#N)cc1	12*	0	-8	3
NNC(=O)c1cc(-c2cccs2)nc2ccccc12	-3	1	12	4
CCOC(=O)c1ccc(-c2ccc3ncnc(NCc4csc(C)n4)c3c2)o1	3	9	14	2
CCCC#Cc1ccc2c(c1)O[C@@H](CN(C)S(=O)(=O)c1cccc(OC)c1)[C@@H](C)CN([C@@H](C)CO)S2(=O)=O	4	17	66*	6
COC(=O)c1cccc(NC(=O)/C=C/c2ccc([N+](=O)[O-])cc2)c1	-1	70*	-44	1
CN(C)C(=O)c1ccc(-c2ccc(C3[C@H]4CNC[C@@H]3N4C(=O)NC3CCCCC3)cc2)cc1 (some centres not stated)	-3	nt	nt	7
Cn1nnnc1Sc1ncnc2scc(-c3cccc4c3sc3ccccc34)c12	-3	11	88*	32
Cc1ccc(CNc2ncc(-c3ccccc3)n2C)o1	-1	-12	-18	-7
Cc1nc2c(sc3nc4c(cc32)COC(C)(C)C4)c(=O)n1CC(=O)NCc1ccco1	13*	10	nt	0
C[C@H]1CN([C@@H](C)CO)S(=O)(=O)c2ccc(-c3ccccc3)cc2O[C@H]1CN(C)Cc1ccncc1	2	15	nt	2
CCC(=O)Nc1ccc2c(c1)C(=O)N(C)[C@H]1CC[C@H](CC(=O)NCc3ccccc3)O[C@@H]1CO2	0	11	3	-6
COc1ccc2c(c1)C(C)=CC(C)(C)N2S(=O)(=O)c1ccc(NC(C)=O)cc1	-1	48	64*	4
Cc1ccc(NC2=C/C(=N/S(=O)(=O)c3cccs3)c3ccccc3C2=O)cc1C	nt	-1	10	0
Cc1ccc(S(=O)(=O)Nc2ccc3c(c2)C(=O)N([C@H](C)CO)C[C@H](C)[C@H](CN(C)Cc2ccc(C(F)(F)F)cc2)OCCCC[C@@H](C)O3)cc1	4	1	25	-7
CC(OC(=O)c1ccc(Cl)nc1)C(=O)NC1CCCC1 (configuration not stated)	2	-3	2	-16
O=C(CCl)N(c1ccc(Cl)cc1)c1c[nH]c2ccccc12	nt	nt	nt	-39
Cc1ccc(-n2ncc(C(=O)Nc3cc(Cl)cc(Cl)c3)c2C2CCNCC2)cc1C	-4	62*	57	33
COc1cc2c3nnc(-c4ccc(F)cc4)c-3cn(Cc3ccccc3)c2cc1OC	-17	42	69*	16
O=C(C[C@@H]1C=C[C@H](NC(=O)Nc2ccc(C(F)(F)F)cc2)[C@H](CO)O1)NCCN1CCCC1	-3	-10	75*	-33
COc1cc(C(=O)NNC(=O)c2ccccc2Br)ccc1OCC(=O)N1CCOCC1	3	-7	-6	7
O=C(Nc1ccc(F)cc1)N1CC(=O)N2[C@H](C1)[C@@H](c1ccc(C#Cc3cccnc3)cc1)[C@@H]2CO	-4	4	nt	16
CC(=Cc1ccccc1)C=C1SC(=S)N(CCCC(=O)Nc2ccc(C(=O)O)c(O)c2)C1=O	0	-9	-24	-7
CCCCN(C(=O)c1cc(S(=O)(=O)N2CCOCC2)ccc1Cl)c1c(N)n(CC(C)C)c(=O)[nH]c1=O	3	11	3	-14
COc1cc(SC)ccc1C(=O)Nc1ccc(Br)cn1	1	73*	3	nt
COc1ccc(C(=O)CSc2nccn2C)c(OC)c1	3	nt	-80	-18
SMILES	F508del corr	EWS-Fli inh	PAX8 inh HTS	LGR2 antag
Cc1cc(C(=O)N2CCC2(C)C(=O)NCCC#N)nn1C (configuration not stated)	-1	13	3	13
Cc1noc(C)c1NC(=O)Nc1cccc2c1O[C@H](CN(C)Cc1ccc(-c3ccccc3)cc1)[C@@H](C)CN([C@H](C)CO)C2=O	-6	6	62*	-7
CC1=CN2C(=N)/C(=C/c3ccc(Sc4ccc(C)cc4)o3)C(=O)N=C2S1	nt	-8	-6	nt
O=C(CSCC(=O)N1CCOCC1)Nc1nc(-c2ccccc2)cs1	-1	-36	-56	2
CCOC1=C2[C@@H](CN(S(=O)(=O)c3ccc(C)cc3)[C@H]2c2ccc(Cl)cc2)[C@H]2C(=O)N(c3ccccc3)C(=O)[C@H]2C1	11*	3	6	1
CCCC#Cc1ccc2c(c1)O[C@@H](CN(C)Cc1ccccn1)[C@@H](C)CN([C@@H](C)CO)S2(=O)=O	0	13	nt	12
COc1cccc(/C=C2\SC(=S)N(CCCC(=O)NC3=NCCS3)C2=O)c1	0	nt	nt	-3
COc1ccc(C(=O)NNC(=O)Cc2nc3ccccc3n2C)cc1	3	7	68*	0
CCOC(=O)c1c2c(n(Cc3ccccc3)c1C)C(=O)C(=O)c1ccccc1-2	2	69*	125*	104*
Cc1noc(C)c1S(=O)(=O)Nc1ccc2c(c1)C(=O)N([C@H](C)CO)C[C@H](C)[C@@H](CN(C)C(=O)Nc1ccc(C(F)(F)F)cc1)OCCCC[C@H](C)O2	-2	-18	86*	19
CN1C(=O)c2cc(NS(=O)(=O)c3ccc(Cl)cc3)ccc2OC[C@@H]2O[C@@H](CC(=O)N3CCc4ccccc4C3)CC[C@@H]21	-2	17	38	6

High-throughput results (PubChem BioAssay)
